# Where “and” joins values, the source holds several entries; their conditions need not be identical. Equal entries are not always repeated. Records with an inconclusive call do not appear. A call without a number means that no potency is given here. Calls of active or inactive are those of the source. Unless noted, calls follow the shape of the dose curve; as a rule, active = well fitted curve in the direction sought with a large enough effect; inconclusive = small, poorly fitted or top-dose-only effect, or another doubt; inactive = no such curve, though single readings can be large; an effect the other way counts as inactive or inconclusive.
# Key:
# [1] = target: T1, Hexokinase-4 (Homo sapiens) + Glucokinase regulatory protein (Homo sapiens) (UniProt P35557+Q14397); test: qHTS assay for inhibitors of recombinant human GCK-GKRP interaction: Diaphorase-coupled assay (AID 743205)
# T1 sequence (P35557 whole entry, looked up): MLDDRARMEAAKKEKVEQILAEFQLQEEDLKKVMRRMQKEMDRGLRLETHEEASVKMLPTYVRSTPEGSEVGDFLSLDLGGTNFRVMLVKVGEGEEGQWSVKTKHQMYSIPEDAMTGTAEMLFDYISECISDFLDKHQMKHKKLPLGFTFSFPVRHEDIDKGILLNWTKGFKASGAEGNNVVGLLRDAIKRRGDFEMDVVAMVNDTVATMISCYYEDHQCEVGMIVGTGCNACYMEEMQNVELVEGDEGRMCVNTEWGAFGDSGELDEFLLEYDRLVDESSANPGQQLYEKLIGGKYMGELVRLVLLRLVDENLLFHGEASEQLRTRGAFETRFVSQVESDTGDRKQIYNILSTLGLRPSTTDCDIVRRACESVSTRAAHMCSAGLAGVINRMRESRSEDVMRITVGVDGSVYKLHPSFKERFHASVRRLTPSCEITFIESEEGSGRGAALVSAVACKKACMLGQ
# T1 sequence (Q14397 whole entry, looked up): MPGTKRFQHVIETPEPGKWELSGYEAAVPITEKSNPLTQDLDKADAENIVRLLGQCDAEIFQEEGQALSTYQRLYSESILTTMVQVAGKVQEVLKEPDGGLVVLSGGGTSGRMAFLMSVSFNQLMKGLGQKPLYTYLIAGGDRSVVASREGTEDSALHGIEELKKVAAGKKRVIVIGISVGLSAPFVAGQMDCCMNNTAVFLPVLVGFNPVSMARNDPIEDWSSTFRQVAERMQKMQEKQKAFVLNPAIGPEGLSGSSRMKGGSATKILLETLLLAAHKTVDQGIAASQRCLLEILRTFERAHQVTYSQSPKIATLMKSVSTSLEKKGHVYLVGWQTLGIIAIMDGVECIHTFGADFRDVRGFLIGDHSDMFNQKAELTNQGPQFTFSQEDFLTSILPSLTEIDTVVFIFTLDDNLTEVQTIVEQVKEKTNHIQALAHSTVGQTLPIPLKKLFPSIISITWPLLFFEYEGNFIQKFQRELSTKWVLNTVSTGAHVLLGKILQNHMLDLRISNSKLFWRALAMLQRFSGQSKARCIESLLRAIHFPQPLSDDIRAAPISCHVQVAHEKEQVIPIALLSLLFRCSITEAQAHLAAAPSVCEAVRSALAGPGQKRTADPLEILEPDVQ
# Summary of the method: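 25 mM Hepes pH 7.6, 5 mM glucose, 0.4 mM ATP, 4 U/ml G6PDH; 10 nM each GST-GCK/FLAG-GKRP. Kinetic fluorescence read, 1/min × 30 min. Normalized: DMSO ± enzyme = max/min.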
# [2] = target: T1, Hexokinase-4 (Homo sapiens) + Glucokinase regulatory protein (Homo sapiens); test: qHTS assay for inhibitors of recombinant human GCK-GKRP interaction: ADP-Glo assay (AID 743206)
# Summary of the method: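 GST-GCK and FLAG-GKRP (15 nM each in the dispensed mix, with 2 uM S6P) react with 0.4 mM ATP and 5 mM glucose (final) in Hepes pH 7.6 for 60 min at room temperature. ADP is measured by ADP-Glo luminescence.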
# [3] = target: T1, Hexokinase-4 (Homo sapiens) + Glucokinase regulatory protein (Homo sapiens); test: qHTS assay for inhibitors of recombinant human GCK-GKRP interaction: HTRF assay (AID 743207)
# Summary of the method: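 5 nM GST-GCK + 5 nM FLAG-GKRP + 2 uM S6P, pH 7.1 buffer (25 mM Hepes, 2 mM MgCl2, 25 mM KCl, 1 mM DTT, Tween/BSA); pin-transferred cpd; anti-FLAG XL665/anti-GST K; 60 min RT; HTRF.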
# [4] = qHTS assay for cell viability of HEK293 cells (AID 743288); conditions: ATP luminescence (CellTiter-Glo), 18 h; max response: stronger effect = lower value; also: nearly all actives have a fitted effect of over 50% in size
# Summary of the method: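 HEK293 parental, 2,000 cells/well; ≥5 h pre-incubation 37 C; pintool compound addition; 18 h, 37 C; CellTiter-Glo 30 min RT; luminescence read.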
# [5] = qHTS assay for cell viability of the p53RE-bla HCT-116 cell line (AID 743292); also: nearly all actives have a fitted effect of over 55% in size
# Summary of the method: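 In this qHTS counter-screen, metabolically competent p53RE-bla HCT-116 cells were counted via their ATP content. Compounds were applied for 16 h at 37 C and luciferase-coupled luminescence was measured.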
# [6] = qHTS assay for measurement of the activity of small molecule inhibitors on Zika virus induced Caspase-3 activity in human iPSC derived neural progenitor cells (hNPCs) (AID 1224857); also: nearly all actives have a fitted effect of over 65% in size
# Summary of the method: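 Percent inhibition of virus-induced caspase-3/7 luminescence (Caspase-Glo), scaled between uninfected cells and Zika-infected cells. hNPCs received compound 1 hr before ZIKV at 2 FFU/cell, with 6 hours infection at 37 C.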
# [7] = qHTS assay for measurement of the activity of small molecule inhibitors on Zika virus induced Caspase-3 activity in human astrocytoma cells (AID 1224859)
# Summary of the method: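 Luminescent caspase-3/7 read-out (30 min reagent, room temperature) in human SNB-19 cells infected 6 h with ZIKV (2 FFU/cell) after 1 h compound pre-incubation; Data were normalised to uninfected and infected wells.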
# [8] = qHTS Assay for Identifying Gametocytocidal Compounds (AID 743244); also: potency is read from the fitted curve at half-maximal effect;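 as to max response: actives lower the fluorescent signal which means gametocytes are killed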; conditions: P. falciparum 3D7 stage III-V gametocytes, alamarBlue, 72 h; max response: stronger effect = lower value
# Summary of the method: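 Viability read-out was resazurin reduction (alamarBlue, 24 h) measured at Ex 525/Em 598 nm. Beforehand, late-stage (III-V) 3D7 P. falciparum gametocytes at 20,000 cells/well were incubated with compound 72 h at 37C under 5% CO2.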
# [9] = qHTS profiling of the MIPE4 collection as inhibitors of Plasmodium falciparum (3D7) proliferation (AID 743344; call rule not given here); conditions: P. falciparum 3D7 in erythrocytes, SYBR Green DNA fluorescence, 72 h; at 28.5 µM (top of the series)
# Summary of the method: (§1)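 Erythrocytes infected with P. falciparum (0.3% parasitemia, 2.5% hematocrit) incubated with compounds 72 h at 37 C, 5% CO2. Lysis with saponin/Triton buffer containing SYBR Green I, overnight at room temperature in the dark; DNA fluorescence (485/535 nm) normalised to 0.29 uM artemisinin and DMSO.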
# [10] = qHTS profiling of the MIPE4 collection as inhibitors of Plasmodium falciparum (DD2) proliferation (AID 743345; call rule not given here); conditions: P. falciparum Dd2 in erythrocytes, SYBR Green DNA, 72 h; at 28.5 µM (top of the series)
# Summary of the method: as §1
# [11] = qHTS profiling of the MIPE4 collection as inhibitors of Plasmodium falciparum (DD2) proliferation (Rep 2) (AID 743346; call rule not given here); conditions: P. falciparum Dd2 in erythrocytes, SYBR Green DNA, 72 h; at 28.5 µM (top of the series)
# Summary of the method: as §1
# [12] = qHTS profiling of the MIPE4 collection as inhibitors of Plasmodium falciparum (HB3) proliferation (AID 743347; call rule not given here); conditions: P. falciparum HB3 in erythrocytes, SYBR Green DNA, 72 h; at 28.5 µM (top of the series)
# Summary of the method: as §1
# [13] = qHTS assay to identify small molecule inhibitors of chordoma cells - UCH-1 (AID 1259355); also: nearly all actives have a fitted effect of over 55% in size
# Summary of the method: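 Cells (800/well) were seeded and left overnight at 37 C, 5% CO2, then treated with drugs at 15 concentrations plus a combination mix of auranofin, camptothecin, doxorubicin, rubitecan and topotecan. Viability after 48hr was read by CellTiter-Glo luminescence.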
smiles,measurement,setting,value
CC(C)NCC(O)COc1cccc2ccccc12 (configuration not stated),outcome,[1],inactive
same,Potency,[2],inactive
same,Potency,[3],inactive
same,max response,[4],1.78% (inactive) and -12.1% (inactive)
same,Potency,[5],inactive
same,Potency,[6],inactive
same,Potency,[7],inactive
COc1cccc(OC)c1OCCNCC1COc2ccccc2O1 (configuration not stated),outcome,[1],inactive
same,Potency,[2],inactive
same,Potency,[3],inactive
same,max response,[8],16.7% (inactive)
same,Potency,[6],inactive
same,Potency,[7],inactive
O=C(Nc1ccccc1)c1cc([N+](=O)[O-])ccc1Cl,outcome,[1],inactive
same,Potency,[2],inactive
same,Potency,[3],inactive
same,max response,[8],-5.62% (inactive)
same,max response,[4],-11.7% (inactive)
same,Potency,[5],inactive
same,Potency,[6],inactive
same,Potency,[7],inactive
CCOC(=O)C1=C(C)NC(C)=C(C(=O)OCC)C1c1c(F)c(F)c(F)c(F)c1F,outcome,[1],inactive
same,Potency,[2],inactive
same,Potency,[3],inactive
same,max response,[8],17% (inactive)
same,Potency,[6],inactive
same,Potency,[7],inactive
O=c1[nH]c2cc([N+](=O)[O-])c([N+](=O)[O-])cc2[nH]c1=O,outcome,[1],inactive
same,Potency,[2],inactive
same,Potency,[3],inactive
same,max response,[8],23.7% (inactive)
same,Potency,[6],inactive
same,Potency,[7],inactive
S=C(S)OC1CC2CC1C1CCCC21 (configuration not stated),outcome,[1],inactive
same,Potency,[2],inactive
same,Potency,[3],inactive
same,max response,[8],22.6% (inactive)
same,Potency,[6],inactive
same,Potency,[7],inactive
CC1CN(S(=O)(=O)c2cccc3cnccc23)CCN1 (configuration not stated),outcome,[1],inactive
same,Potency,[2],inactive
same,Potency,[3],inactive
same,max response,[8],23.3% (inactive)
same,Potency,[6],inactive
same,Potency,[7],inactive
CCCN(CC1CC1)c1nc(C)nc(Nc2c(Cl)cc(Cl)cc2Cl)c1Cl,outcome,[1],inactive
same,Potency,[2],inactive
same,Potency,[3],inactive
same,max response,[8],18.2% (inactive)
same,Potency,[6],inactive
same,Potency,[7],inactive
CC(C)NC[C@H](O)COc1cccc2[nH]ccc12,max response,[8],4.63% (inactive)
same,Potency,[6],inactive
same,Potency,[7],inactive
CN(C)CCC(c1ccc(Cl)cc1)c1ccccn1 (configuration not stated),outcome,[1],inactive
same,Potency,[2],inactive
same,Potency,[3],inactive
same,max response,[4],-8.98% (inactive)
same,Potency,[5],inactive
same,"parasite growth, % of DMSO control",[9],105%
same,"parasite growth remaining, % of DMSO control (lower = more inhibition)",[10],70.9%
same,"parasite growth, % of control (lower = inhibition)",[11],38.1%
same,"growth, % of control",[12],78.9%
same,Potency,[6],inactive
same,Potency,[7],inactive
Fc1cccc(/C=N/N=C/c2cccc(F)c2)c1,outcome,[1],inactive
same,Potency,[2],inactive
same,Potency,[3],inactive
same,max response,[8],22.7% (inactive)
same,Potency,[6],inactive
same,Potency,[7],inactive
Cc1cc(NC2CCCCC2)nc(-n2nc(C)cc2C)n1,outcome,[1],inactive
same,Potency,[2],inactive
same,Potency,[3],inactive
same,Potency,[8],1180 nM (active)
same,Potency,[6],inactive
same,Potency,[7],inactive
c1ccc(-c2ccccn2)nc1,outcome,[1],inactive
same,Potency,[2],inactive
same,Potency,[3],inactive
same,max response,[8],29.6% (inactive)
same,Potency,[6],inactive
same,Potency,[7],inactive
CSc1ccccc1N1CCN(CCCCCC(=O)NC2CCCc3ccccc32)CC1 (configuration not stated),outcome,[1],inactive
same,Potency,[2],inactive
same,Potency,[3],inactive
same,max response,[8],6.9% (inactive)
same,Potency,[6],inactive
same,Potency,[7],inactive
Oc1c(Br)cc(Br)c2cccnc12,Potency,[6],inactive
same,Potency,[13],inactive
OC[C@H]1O[C@@H](n2cnc3c(NC4CCCCC4)ncnc32)[C@H](O)[C@@H]1O,outcome,[1],inactive
same,Potency,[2],inactive
same,Potency,[3],inactive
same,max response,[8],8.7% (inactive)
same,Potency,[6],inactive
same,Potency,[7],inactive
OCC1O[C@H](O)C(Cl)C(O)C1O (some centres not stated),outcome,[1],inactive
same,Potency,[2],inactive
same,Potency,[3],inactive
same,max response,[8],14.4% (inactive)
same,Potency,[6],inactive
same,Potency,[7],inactive
Cn1c(=O)c2[nH]c(-c3ccccc3)nc2n(C)c1=O,outcome,[1],inactive
same,Potency,[2],inactive
same,Potency,[3],inactive
same,max response,[8],16.2% (inactive)
same,Potency,[6],inactive
same,Potency,[7],inactive
CC12C(=O)OC(=O)C1(C)C1CCC2O1 (configuration not stated),outcome,[1],inactive
same,Potency,[2],inactive
same,Potency,[3],inactive
same,max response,[8],3.18% (inactive)
same,Potency,[6],inactive
same,Potency,[7],inactive
Cn1ncc(S(=O)(=O)Cc2ccccc2)c(Br)c1=O,outcome,[1],inactive
same,Potency,[2],inactive
same,Potency,[3],inactive
same,max response,[8],25.3% (inactive)
same,Potency,[6],inactive
same,Potency,[7],inactive
COC(=O)c1c(C)[nH]c(C)c1C(=O)c1ccccc1Cc1ccccc1,outcome,[1],inactive
same,Potency,[2],inactive
same,Potency,[3],inactive
same,max response,[8],-0.767% (inactive)
same,Potency,[6],inactive
same,Potency,[7],inactive
COc1cccc(C(=O)NCCN2CCN(c3ccc(Cl)cc3)CC2)c1,outcome,[1],inactive
same,Potency,[2],inactive
same,Potency,[3],inactive
same,max response,[8],13.6% (inactive)
same,Potency,[6],inactive
same,Potency,[7],inactive
NO,outcome,[1],inactive
same,Potency,[2],inactive
same,Potency,[3],inactive
same,max response,[8],-10.7% (inactive)
same,Potency,[6],inactive
same,Potency,[7],inactive
CN1CCc2ccccc2Cc2[nH]c3ccccc3c2CC1,outcome,[1],inactive
same,Potency,[2],inactive
same,Potency,[3],inactive
same,max response,[8],-0.861% (inactive)
same,Potency,[6],inactive
same,Potency,[7],inactive
CN(C)c1nc(N)c(C(=O)N=C(N)N)nc1Cl,outcome,[1],inactive
same,Potency,[2],inactive
same,Potency,[3],inactive
same,max response,[8],11% (inactive)
same,Potency,[6],inactive
same,Potency,[7],inactive
NCCCCCCCCCCN,outcome,[1],inactive
same,Potency,[2],inactive
same,Potency,[3],inactive
same,max response,[8],2.17% (inactive)
same,Potency,[6],inactive
same,Potency,[7],inactive

# Source: PubChem BioAssay (NCATS)
